Test [1] in a line: Viability qHTS for spleen associated tyrosine kinase inhibitor (SYKi) naive MV4-11 cells (AID 1963823). Further: nearly all actives have a fitted effect of over 40% in size. In outline: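 qHTS, SYK inhibitor-naive MV4-11; 500 cells/well; 72 hr compound exposure, 37 C; CellTiter-Glo added, 10 min RT; luminescence read.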
A general note: qHTS replaces the single test concentration by a dilution series.

Test [2] can be described thus: Viability qHTS for spleen associated tyrosine kinase inhibitor (SYKi) drug resistant MV4-11 cells (AID 1963824). Further: nearly all actives have a fitted effect of over 35% in size. In outline:
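SYK-inhibitor-resistant MV4-11 AML cells were seeded at 500 per well onto compound and cultured 72 hours (37 °C, 5% CO2). CellTiter-Glo was then added, and after 10 min at room temperature, luminescence gave viability.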

Test [3] can be described thus: Cellular viability qHTS for adrenocortical cancer (ACC) cell line NCI-H295R (AID 1963990). Further: nearly all actives have a fitted effect of over 60% in size.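 On activity change, negative = viability loss: 0% = DMSO only wells and -100% = full killing with cytotoxic reference compound.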 In outline: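 Readout: CellTiter-Glo luminescence, 20 min RT. Exposure: 48 h, 37C/5% CO2. Cells: NCI-H295R, ITS-DMEM serum-free. Range: up to 46 uM. Analysis: 4PL fit, IC50 plus efficacy.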

We go through 26 compounds from PubChem BioAssay (NCATS).

Structures are written as SMILES. Values joined by “and” are separate entries in the source; they are usually repeats but may differ in a detail not shown here. Identical values can stand only once. Results filed as inconclusive are left out. Where a structure was tested more than once in an assay, its records may differ in their call. Active and inactive are the calls of the source. The call rests on the fitted dose curve; in most records, active means well fitted curve in the direction sought with a large enough effect; inconclusive means small, poorly fitted or top-dose-only effect, or another doubt; inactive means no such curve, though single readings can be large; an effect the other way counts as inactive or inconclusive.
Potency means the concentration at half of the fitted maximal effect.

As for `CC(=O)N1CCC[C@H]1C(=O)N[C@@H](Cc1cnc[nH]1)C(=O)N[C@@H](CO)C(=O)N[C@@H](CS)C(=O)N[C@@H](CC(N)=O)C(N)=O`, the Potency entry in test [1], in test [2] and in test [3] was “inactive” each time.
Consider `CCO[C@@H]1O[C@H](C(COCc2ccccc2)OCc2ccccc2)[C@H](OCc2ccccc2)[C@H]1O` (stereo partly drawn), for which the Potency is 15 µM (active) in test [1], 11.9 µM (active) in test [2] and 23.1 µM (active) in test [3].
In the same order, the values of `CC1=C2C[C@H]3[C@@H](CC[C@@H]4C[C@H](NS(C)(=O)=O)CC[C@@]43C)[C@@H]2CC[C@@]2(C1)O[C@@H]1C[C@H](C)CN[C@H]1[C@H]2C` are 9.34 µM (active), 4.68 µM (active) and 17.8 µM (active).
In the case of `CNC(=O)c1cccc(-c2ccc3c(N4CCOC[C@@H]4C)nc(N4CCOC[C@@H]4C)nc3n2)c1`, the Potency in test [1] is 164 nM (active) and 411 nM (active) and 132 nM (active); in test [2], 291 nM (active) and 580 nM (active) and 417 nM (active); in test [3], 0.794 µM (active).
Turning to `Cc1ccc(-c2nc(N)nc3c2nnn3Cc2cccc(CO[C@H]3CCOC3)n2)o1`, the Potency entry in test [1] and in test [3] was “inactive” each time. For the same compound, in test [2], the Potency was 16.6 µM (active).
Regarding `O=C1Nc2ccc(Cl)cc2[C@@](C#CC2CC2)(C(F)(F)F)O1`, the Potency in test [1] is 16.6 µM (active) and 5.17 µM (active); in test [2], 13.2 µM (active) and 5.8 µM (active); in test [3], 22.4 µM (active).
`C[C@]12CC[C@@H]3c4ccc(O)cc4CC[C@H]3[C@@H]1CC[C@@H]2O`: the Potency in test [1] is 16.6 µM (active); in test [2] it was 14.8 µM (active); in test [3] it was 7.94 µM (active).
In the same order, the values of `C[N+](C)(CCOc1ccccc1)Cc1cccs1` are “inactive”, “inactive” and “inactive”.
In the same order, the values of `CCOC(=O)N1CCN(/[N+]([O-])=N/Oc2ccc([N+](=O)[O-])cc2[N+](=O)[O-])CC1` are 2.95 µM (active), 2.63 µM (active) and 22.4 µM (active).
In the same order, the values of `CC(COc1ccccc1)NC(C)C(O)c1ccc(O)cc1` (stereo not drawn) are “inactive”, “inactive” and “inactive”.
For the compound `CC(C)Oc1ccc(-c2nc(-c3cccc4c3CC[C@@H]4NCCO)no2)cc1C#N`, the Potency in test [1] was 11.8 µM (active); in test [2], 11.8 µM (active); in test [3], 28.2 µM (active).
`CCOC(=O)c1ccc(N)cc1`: the Potency result in test [1], in test [2] and in test [3] was “inactive” each time.
In the case of `COc1cc2c(cc1OC)-c1cc(=Nc3c(C)cc(C)cc3C)n(C)c(=O)n1CC2`, the figures for the Potency in test [1], in test [2] and in test [3] were 9.44 µM (active), 10.6 µM (active) and 20.6 µM (active), respectively.
In the case of `O=C1Nc2ccc(I)cc2/C1=C/c1cc(Br)c(O)c(Br)c1`, the Potency is 18.6 µM (active) in test [1] and 14.8 µM (active) in test [2]. For the same compound, in test [3], the Potency entry is “inactive”.
For `Cc1ccc2c(Br)cc(Br)c(O)c2n1`, the Potency is 16.8 µM (active) in test [1], 11.9 µM (active) in test [2] and 1.64 µM (active) in test [3].
On to `O=[N+]([O-])c1ccc(-c2nc(-c3ccc(F)cc3)c(-c3ccncc3)[nH]2)cc1`, for which the Potency in test [1] is 14.8 µM (active) and 5.17 µM (active); in test [2], “inactive and 9.34 µM (active) and 2.06 µM (active)”. For the same compound, the Potency entry in test [3] is “inactive”.
As for `Cc1ccccc1N=Nc1ccc(N=Nc2c(O)ccc3ccccc23)c(C)c1`, the Potency result in test [1], in test [2] and in test [3] was “inactive” throughout.
On to `COc1ccc(NS(=O)(=O)c2ccc(N)cc2)nn1`, for which the Potency result in test [1], in test [2] and in test [3] was “inactive” in each case.
Turning to `N#CN1CCC[C@@H](n2nc(-c3ccc(Oc4ccc(F)cc4F)cc3)c(C(N)=O)c2N)C1`, the Potency is 13 µM (active) in test [1] and 18.6 µM (active) in test [2]. In addition, the Potency result in test [3] was “inactive”.
In the same order, the values of `Cc1sc2c(c1C)C(c1ccc(Cl)cc1)=N[C@@H](CC(=O)Nc1ccc(OCCOCCOCCOCCNc3cccc4c3C(=O)N(C3CCC(=O)NC3=O)C4=O)cc1)c1nnc(C)n1-2` (stereo partly drawn) are “inactive”, 0.0166 µM (active) and 3.98 µM (active).
Turning to `O=C(c1ccc(Nc2nc(C3CC3)cn3c(-c4cn[nH]c4)cnc23)c(F)c1)N1CCOCC1`, the Potency in test [1] is 1.05 µM (active); in test [2], 1.66 µM (active); in test [3], 7.94 µM (active).
On to `NCC[C@H](O)C(=O)N[C@@H]1C[C@H](N)[C@@H](O[C@H]2O[C@H](CN)[C@@H](O)[C@H](O)[C@@H]2O)[C@H](O)[C@@H]1O[C@H]1O[C@H](CO)[C@@H](O)[C@H](N)[C@@H]1O`, for which the viability (% of control) in test [1] was 113% [at 0.588 µM] (inactive). For the same compound, the viability, % of control in test [2] was 95% [at 0.588 µM] (inactive). The activity change, negative = viability loss in test [3] is 7.11% [at 0.587 µM] (inactive).
As to `Cc1ccc(C(=O)OCc2ccc([C@@H](CN)C(=O)Nc3ccc4cnccc4c3)cc2)c(C)c1`, the results for the Potency in test [1], in test [2] and in test [3] were 1.15 µM (active), 2.29 µM (active) and 11.3 µM (active), respectively.
In the same order, the values of `CN(C)CCCOc1ccc(-c2ccc3ncc4c(c3c2)n(C2CCOCC2)c(=O)n4C)cn1` are 1.15 µM (active), 2.04 µM (active) and 1.8 µM (active).
On the same counts, the results for `CO/N=C(\C(=O)O)c1csc(NC(=O)CCl)n1` are “inactive”, “inactive” and “inactive”.
In the same order, the values of `Cc1c(C)n(Cc2ccccc2)c2ccc(C(=O)OCCN(C)C)cc12` are 11.9 µM (active), 11.9 µM (active) and 23.1 µM (active).
